An excerpt weighted towards active compounds, which were near 2.3% of everything screened.
CHRM1 antagonist: human M1 muscarinic receptor antagonists, primary screen, CHO-K1 cells, Fluo-8 calcium fluorescence, 1536-well; Muscarinic acetylcholine receptor M1 (Homo sapiens), P11229; CHO-K1 hM1, ACh EC80 antagonist; inhibition, % at 3 µM; 360,000 compounds, 1.3% hits;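 active means percent inhibition above its own plate's cutoff, namely the mean of that plate's compound wells plus 3 SD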;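 further: peak over basal fluorescence ratio during 140 s after agonist addition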
Target sequence (P11229 whole entry, looked up): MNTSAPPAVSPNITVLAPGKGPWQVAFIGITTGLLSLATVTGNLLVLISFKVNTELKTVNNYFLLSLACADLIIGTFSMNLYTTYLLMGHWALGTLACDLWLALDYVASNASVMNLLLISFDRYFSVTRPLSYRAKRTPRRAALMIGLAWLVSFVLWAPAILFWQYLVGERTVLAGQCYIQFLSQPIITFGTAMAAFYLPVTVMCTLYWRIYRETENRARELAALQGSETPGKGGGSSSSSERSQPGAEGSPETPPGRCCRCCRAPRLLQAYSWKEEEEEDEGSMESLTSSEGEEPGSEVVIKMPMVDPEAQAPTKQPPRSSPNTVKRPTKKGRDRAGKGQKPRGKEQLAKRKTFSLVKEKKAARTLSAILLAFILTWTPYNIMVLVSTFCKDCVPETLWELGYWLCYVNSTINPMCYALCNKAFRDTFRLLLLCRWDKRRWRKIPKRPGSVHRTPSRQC
CHRM1 PAM: human M1 muscarinic receptor positive allosteric modulators, primary screen, CHO-K1 cells, Fluo-8 calcium fluorescence, 1536-well; 360,000 compounds, 0.088% hits; CHO-K1 hM1, ACh EC20; 0% = ACh EC20, 100% = maximal ACh; activation, % at 3 µM; AID 588819, 2011; in the data active means activation above about 19%, passing the limit was not always enough
M1 ag: human M1 muscarinic receptor agonists, primary screen, Fluo-8 calcium fluorescence, CHO-K1 cells, HTS. activation, % at 3 µM. Muscarinic acetylcholine receptor M1 (Homo sapiens), P11229. 360,000 compounds, 0.33% hits. CHO-K1 hM1, agonist mode; 0% DMSO, 100% acetylcholine EC100;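 active means activation above the run's mean compound activation plus 3 SD, cut at about 16% in these data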;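 further: peak over basal fluorescence ratio within a 140 s kinetic read after compound addition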
M1 ag parental: counter-screen for M1 agonists: effect in parental CHO-K1 cells | Fluo-8 calcium fluorescence; scaled to maximal ATP response, vehicle zero | AID 602248, 2012 | activation, % at 3 µM | 360,000 compounds, 0.48% hits; in the data active means activation above about 15%;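 further: untransfected CHO-K1 host cells lacking M1 receptor as counterscreen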
CHO-K1 Ca PAM: nonselective calcium activators in parental CHO-K1 cells, primary screen, counter-screen for M1 PAM project, cell-based, Fluo-8 calcium fluorescence, full deck, 1536-well | ATP EC20; 0% at ATP EC20, 100% at ATP max | activation, % at 3 µM | 360,000 compounds, 0.02% hits;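 active means activation above the run cutoff, the mean activation of all test compounds plus 3 SD, cut at about 40% in these data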;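 further: peak over basal fluorescence ratio in a 140 s read after ATP addition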
CHO-K1 Ca antag: counter-screen for M1 antagonists: effect in parental CHO-K1 cells; ATP-induced calcium, Fluo-8 fluorescence; 360,000 compounds, 0.6% hits; inhibition, % at 3 µM;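 active means inhibition above a per-plate cutoff, the plate's mean sample inhibition plus 3 SD, cut at about 24% in these data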
Large screens that a line does not name were inactive.

COc1ccc(NC(=O)C(c2cc3c(cc2[N+](=O)[O-])OCO3)N(C)Cc2ccccc2)cc1 (centres undefined)	M1 ag parental 22
CCn1ncc(CN2CCCC(C(=O)Nc3cccc(-c4cc5ccccc5[nH]4)c3)C2)c1C (centres undefined)	CHRM1 antagonist 25
CCc1nn(C(CC)C(=O)NCCCN2CC(C)CC(C)C2)c(=O)c2cc3oc(C)cc3n12 (centres undefined)	none
CN1CCN(CC(O)(c2ccc(Cl)cc2)c2ccc(Cl)cc2)CC1	CHRM1 antagonist 72
CCc1nc2ccc(C(=O)N(CC)CCN(C)C)cn2c1N(C)CCCc1ccccc1	CHRM1 antagonist 52
CC(=O)c1cc2c(cc1NS(=O)(=O)c1ccc(F)cc1)OCO2	none
O=C(Nc1cc(=O)c2ccccc2o1)N1CCCCC1	none
CN(Cc1ccccc1)C(=S)Nc1ccc(OC(F)F)cc1	none
CCCCNC(=O)C1(C)CCN1C(=O)c1cc(-c2cccs2)oc1C (centres undefined)	none
NS(=O)(=O)c1ccc(NC(=O)CSc2nnc(Cc3cccs3)n2-c2ccccc2)cc1	none
CC(Sc1nnc(N)s1)C(=O)c1c(N)n(C)c(=O)n(C)c1=O (centres undefined)	M1 ag parental 18
O=C1OCC2=C1C(c1ccccc1)CC(=O)N2c1ccc(F)cc1 (centres undefined)	none
CC[N+](C)(C)CC/C=C1/c2ccccc2Sc2ccc(Cl)cc21	CHRM1 antagonist 99.6
O=C(Nc1ccc(OC(F)F)c(Cl)c1)Nc1ccc2c(c1)OCO2	CHO-K1 Ca antag 27
O=C(c1cccc(C(F)(F)F)c1)C1CCCN(Cc2cccn2-c2ncccn2)C1 (centres undefined)	none
O=C(NCc1ccc(Cl)cc1)c1ccc(Cl)cc1[N+](=O)[O-]	none
Cc1cc(NC(=O)CCC(=O)N(CC(=O)NC2CCCC2)Cc2ccccc2Cl)no1	CHO-K1 Ca antag 48.0
COc1cc(CN(CCN(C)C)Cc2ccccc2)ccc1OCc1ccccc1	CHRM1 antagonist 51
CC(=O)ON1C(C)(C)Cc2noc(N)c2C1(C)C	none
COc1ccccc1OCC(=O)OCC(=O)Nc1sccc1C(N)=O	none
Cc1ccc(C)c(Cn2nc3c4ccccc4n(Cc4ccccc4)cc-3c2=O)c1	CHRM1 antagonist 62, M1 ag 64
O=C(NCCCn1ccnc1)c1cc(-c2cccnc2)nc2ccc(Br)cc12	M1 ag parental 17
Cc1cc(C)c(S(=O)(=O)NC2CCN(Cc3ccccc3)CC2)c(C)c1	none
COc1ccc(S(=O)(=O)NCCSCc2ccco2)cc1	CHO-K1 Ca antag 28
Nc1cc(C(=O)OCC(=O)N2CCC(Cc3ccccc3)CC2)ccc1Cl	none
COc1ccc(-c2sc(Nc3ccccc3)n[n+]2-c2ccc(F)cc2)cc1Br	none
CCOC(=O)C1CCN(C(=S)Nc2ccc(CC)cc2)CC1	none
CCOC(=O)c1c(C)[nH]c(C(=O)OCC(=O)Nc2sccc2C(N)=O)c1C	CHRM1 antagonist 31, M1 ag parental 17
Cc1c(C(=O)OCC(=O)N(C)c2ccccc2)oc2ccccc12	CHRM1 antagonist 33.2
CN1CCN(c2nc(-c3ccco3)cc(C(F)(F)F)n2)CC1	CHRM1 antagonist 60
CCN1CCN(c2ncnc3c2cnn3-c2ccccc2)CC1	none
CCOc1ccccc1OCCCC(=O)N1CCN(S(=O)(=O)c2ccc(Cl)cc2)CC1	none
O=C(CNCc1ccc(Cl)cc1)Nc1ccc2c(c1)OCCO2	M1 ag parental 22
O=C(CC(c1ccccc1)C1CCCCC1=O)c1ccccc1 (centres undefined)	none
CNc1ncnc2c1ncn2[C@H]1CN(Cc2ccc(OC)cc2)C[C@@H](CO)O1	none
Cc1ccc(-c2nc3c4ccccc4ccn3c2Cc2ccccc2C(F)(F)F)cc1	none (no result: CHRM1 antagonist, CHRM1 PAM, M1 ag)
CCC(=O)N1CCCc2cc(S(=O)(=O)N3CCN(c4ncccn4)CC3)ccc21	CHO-K1 Ca antag 24
O=C(CCCOc1ccccc1)NNC(=O)c1ccncc1	none
COc1ccc(C2=Nc3ccccc3NC(=O)C2N(C(=O)c2ccnc3ccccc23)c2ccccc2)cc1 (centres undefined)	none
